In all, about 2,400 compounds went through this assay and about 95 (4%) were called active.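 The calls were made as follows: active = mean of duplicate membrane potential ratios lying over 3 SD above or below the buffer control mean, so actives fall on both sides; inactive = the rest.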 Only a sample is shown.

The nature of this test: membrane potential effects in parental HEK293, counter-screen for CHT inhibitor project, cell-based, membrane potential dye (AID 493222).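 Also: parental cells lack the transporter so any hit is non-specific.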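 As to membrane potential ratio readout (active if shifted either direction beyond buffer ±3SD; no single direction): ratio is peak minus trough fluorescence over baseline after EC90 choline challenge.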 Conditions: choline response, at 10 µM; active = decrease or increase beyond buffer ±3SD. For orientation: Counterscreens check selectivity or assay interference.
Consider `CCCCOc1ccc(Cl)cc1CSc1nncn1N`, for which the membrane potential ratio readout (active if shifted either direction beyond buffer ±3SD; no single direction) result was “inactive”. In the case of `COC(=O)c1ccccc1NC(=O)Cn1nc(C(F)(F)F)c2c1CCC2` it was “inactive”; in that of `CC(C)(C)c1ccc(C(=O)CSc2ncn[nH]2)cc1`, “inactive”.

Consider `COc1ccc(C(=O)NC(=S)NNC(=O)CCc2ccccc2)cc1`, for which the membrane potential ratio readout (active if shifted either direction beyond buffer ±3SD; no single direction) entry was “inactive”.

Regarding `Cc1cccnc1NC(=O)c1cccc(S(=O)(=O)N2CCN(c3ccc(F)cc3)CC2)c1`, the membrane potential ratio readout (active if shifted either direction beyond buffer ±3SD; no single direction) result was “inactive”. As to `FC(F)(F)c1cccc(NC(=S)Nc2cccc(Cl)c2)c1`, the membrane potential ratio readout (active if shifted either direction beyond buffer ±3SD; no single direction) entry was “inactive”.

In the case of `COc1ccc(OCC(=O)OCCN(C)C)cc1`, the membrane potential ratio readout (active if shifted either direction beyond buffer ±3SD; no single direction) entry is “inactive”. On to `CCOCCCN(C)C1CCN(C(=O)c2oc3ccccc3c2NC(=O)COc2cccc(C)c2)CC1`, for which the membrane potential ratio readout (active if shifted either direction beyond buffer ±3SD; no single direction) was 3.33 (active). On to `CCOC(=O)N1CCN(C(=O)C2CCN(c3ncnc4c3sc3cccc(F)c34)CC2)CC1`, for which the membrane potential ratio readout (active if shifted either direction beyond buffer ±3SD; no single direction) entry was “inactive”. In the case of `CCN(Cc1ccccc1)S(=O)(=O)c1cc(C(=O)O)ccc1OC`, the membrane potential ratio readout (active if shifted either direction beyond buffer ±3SD; no single direction) entry is “inactive”. As for `O=c1c2ccccc2nnn1CSc1nc2sc3c(c2c(=O)n1CC1CCCO1)CCC3` (stereo not given), the entry is “inactive”. As for `C/C(=N/NC(=O)c1cc(Cl)ccc1O)C12CC3CC(CC(C3)C1)C2`, the membrane potential ratio readout (active if shifted either direction beyond buffer ±3SD; no single direction) result was “inactive”. As for `O=C1/C(=C/c2ccc(F)cc2)SC(=S)N1NS(=O)(=O)c1ccccc1`, the entry is “inactive”; as for `Cc1ccc(C(=O)NC2CCCC(C)C2C)cc1S(=O)(=O)N1CCCCC1` (stereo not given), “inactive”; as for `N#Cc1ccc(C(=O)Nc2cccc3cccnc23)c(F)c1`, “inactive”. In the case of `COc1ccc(S(=O)(=O)N2CCN(C(=O)NC3CCCCC3)CC2)cc1` it was “inactive”; in that of `Cc1ccc(CS(=O)(=O)c2ncc(Cl)c(C(=O)Nc3nnc(C)s3)n2)cc1`, “inactive”. Consider `O=C(Cn1nc(C(F)(F)F)c2c1CCC2)NCc1ccc(F)cc1`, for which the membrane potential ratio readout (active if shifted either direction beyond buffer ±3SD; no single direction) entry is “inactive”.

Take `CCn1c(SCCC(C)C)nnc1-c1c[nH]c2ccccc12`: the membrane potential ratio readout (active if shifted either direction beyond buffer ±3SD; no single direction) entry is “inactive”. On to `Oc1c(Cl)cc(Cl)c(Cl)c1Cc1c(O)c(Cl)cc(Cl)c1Cl`, for which the membrane potential ratio readout (active if shifted either direction beyond buffer ±3SD; no single direction) result was “inactive”. Take `CCN(CC(=O)NCc1ccc(Cl)cc1)C(=O)CSc1ccccc1`: the membrane potential ratio readout (active if shifted either direction beyond buffer ±3SD; no single direction) entry was “inactive”.

`CCOc1ccc(/C=C2\SC(=S)N(NC(=O)c3ccncc3)C2=O)cc1OC`: the membrane potential ratio readout (active if shifted either direction beyond buffer ±3SD; no single direction) result was “inactive”. `CC1CCN(C(=O)CN(c2ccc(Oc3ccccc3)cc2)S(C)(=O)=O)CC1`: the membrane potential ratio readout (active if shifted either direction beyond buffer ±3SD; no single direction) result was “inactive”. As for `CCOC(=O)N1CCN(C(=O)c2ccc(CN(c3ccc(C)c(C)c3)S(C)(=O)=O)cc2)CC1`, the entry is “inactive”.

Take `O=C(/C=C/c1cn(-c2ccccc2)nc1-c1ccc2c(c1)OCCO2)NCCCN1CCOCC1`: the membrane potential ratio readout (active if shifted either direction beyond buffer ±3SD; no single direction) entry was “inactive”.

The record behind these values is PubChem BioAssay AID493222 (Johns Hopkins Ion Channel Center, 2011).
